Source: PubChem BioAssay (National Center for Advancing Translational Sciences (NCATS))
Only some compounds are listed: those with a hit (about 6.2% of all), similar ones and a draw of the others.
KB-V1 cytotox: kills drug-selected multidrug resistant KB-V1 cells; KB-V1 MDR cells viability, CellTiter-Glo, 72 h; Potency, µM (top dose mostly 46.1 µM), most hits filed as cytotoxic; 3.4% of 400,000 active; also: % is scaled to controls: 0 for no effect and ±100 for the full control effect; nearly all actives have a fitted effect of over 60% in size
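KB-V1 cells (P-gp-expressing MDR subline of KB-3-1) in phenol-red-free DMEM with 10% FBS were exposed to library compounds over a concentration series for 72 h at 37 degrees C. Viability read by CellTiter-Glo luminescence; concentration-effect curves fitted after normalization.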
ATXN2 expr inh: ATXN2 expression inhibition; HEK-293 ATXN2-luciferase reporter, luminescence, 24 h; Potency, µM (top dose mostly 57 µM), for the others: top-dose activity change, negative = inhibition, actives largely listed as inhibitors; 0.72% of 360,000 active; AID 1745845; also: % is scaled to controls: 0 for no effect and ±100 for the full control effect; nearly all actives have a fitted effect of over 55% in size
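ATXN2-luciferase reporter cells (luciferase flanked by upstream and downstream ATXN2 gene portions) were treated 24 h at 37 °C with compounds at up to 57 uM. SteadyGlo luminescence gave expression; GF-AFC fluorescence gave viability.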
S2 tox: cell viability loss in ATXN counter-screen; S2 cells (HEK-293 line with an ATXN2-luciferase reporter) viability, CellTiter-Fluor protease fluorescence, 24 h; 0.49% of 400,000 active; AID 651635; Potency, µM (highest dose often 56.7 µM), most hits filed as cytotoxic; also: nearly all actives have a fitted effect of over 40% in size
HT1080NT lethal: kills 2HG-producing HT-1080-NT fibrosarcoma cells | HT-1080-NT fibrosarcoma viability, CellTiter-Glo ATP luminescence, 48 h | Potency, µM (series often up to 46.1 µM), without a hit: at the highest dose activity, negative = less viability, actives largely listed as cytotoxic | 1.6% of 360,000 active | AID 686970;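 also: NT is the 2HG producing partner of a matched IDH1 knockdown line; 0% = DMSO-treated cells and -100% = media-only wells without cells; nearly all actives have a fitted effect of over 55% in size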
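Compounds were tested in concentration-response format on HT-1080-NT cells for 48 hours at 37 degrees C. Cell viability came from CellTiter-Glo luminescence; curves were classified by r2, response magnitude and activity.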
KB-3-1 cytotox: KB-3-1 parental cell cytotoxicity. KB-3-1 viability, CellTiter-Glo ATP luminescence, 72 h. Potency, µM (highest dose often 46.1 µM), usual class: cytotoxic. 1.4% of 400,000 active. AID 1347075; also: % is scaled to controls: 0 for no effect and ±100 for the full control effect; nearly all actives have a fitted effect of over 60% in size
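Cells are dispensed, compounds pinned in, plates held at 37 °C for 72 h, then CellTiter-Glo is added and luminescence read after 10 minutes. Cell line: parental KB-3-1 in phenol-red-free DMEM, 10% FBS.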
HT1080 IDH1KD tx: HT-1080 IDH1 knockdown cell toxicity (counter line); 2% of 360,000 active; HT-1080 IDH1 knockdown viability, ATP luminescence, 48 h; Potency, µM (doses to about 46.1 µM), without a hit: top-dose activity, negative = toxicity, hits mostly cytotoxic;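 also: 0% = DMSO wells and -100% = cell-free medium wells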
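After a 2 h attachment period, IDH1KD HT-1080 cells took pin-transferred compound for 48 h at 37 °C; ATP-based luminescence after 10 min room-temperature reagent incubation reported viability.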
Starred values were filed as active, the others as inactive; ! = not confirmed by another sample; [ ] = dose if it differs, or a comment. Calls follow the shape of the dose curve; as a rule, active = well fitted curve in the direction sought with a large enough effect; inconclusive = small, poorly fitted or top-dose-only effect, or another doubt; inactive = no such curve, though single readings can be large; an effect the other way counts as inactive or inconclusive. Potency is read from the fitted curve at half-maximal effect.

Results for COc1ccccc1Nc1nc(NCc2ccco2)c2ccccc2n1 ?
KB-V1 cytotox: inconclusive; ATXN2 expr inh: -30%; S2 tox: inactive; HT1080NT lethal: 21µM*; KB-3-1 cytotox: inactive; HT1080 IDH1KD tx: 23µM*

What do the screens show for `Nn1c(SCC(=O)Nc2ccc3c(c2)OCO3)nnc1-c1cccc(Cl)c1`?
KB-V1 cytotox: inactive; ATXN2 expr inh: -3%; S2 tox: inactive; HT1080NT lethal: -15%; KB-3-1 cytotox: inactive; HT1080 IDH1KD tx: -18%

What do the screens show for `Cc1cc(NC(=O)Cn2cnc3sc(C)c(-c4ccccc4)c3c2=O)no1`?
KB-V1 cytotox: 21µM*; ATXN2 expr inh: -16%; S2 tox: inactive; HT1080NT lethal: -7%; KB-3-1 cytotox: inactive; HT1080 IDH1KD tx: -15%

How did O=C(Nc1nnc(CSCc2ccc(F)cc2)s1)c1cccc([N+](=O)[O-])c1 do in these assays?
KB-V1 cytotox: 4.6µM*; ATXN2 expr inh: -9%; S2 tox: inactive; HT1080NT lethal: 2%; KB-3-1 cytotox: inconclusive; HT1080 IDH1KD tx: 0%

How did CC(=O)c1ccc(F)c(-c2cc(C)cc3c2OC(CNC(=O)c2ccnn2C)C3)c1 (centres undefined) do in these assays?
S2 tox: inactive

Results for CC(CNC(=O)Cn1cnc2c(NCc3ccccc3)ncnc21)c1ccccc1 (centres undefined) ?
KB-V1 cytotox: inactive; ATXN2 expr inh: 1%; S2 tox: inactive; HT1080NT lethal: 0%; KB-3-1 cytotox: inactive; HT1080 IDH1KD tx: 1%

What do the screens show for `COc1cccc(-c2nn(C)c3sc(C(=O)N4CCN(c5cccc(C)c5)C(C)C4)cc23)c1` (centres undefined)?
KB-V1 cytotox: inactive; ATXN2 expr inh: inconclusive; S2 tox: inconclusive; KB-3-1 cytotox: inactive

What do the screens show for `COC(=O)[C@]12CCCCC=C1N(Cc1ccco1)C(=O)[C@H](CC(=O)NCc1cccc(C(F)(F)F)c1)C2`?
KB-V1 cytotox: inactive; ATXN2 expr inh: 4%; S2 tox: inactive; HT1080NT lethal: -5%; KB-3-1 cytotox: inactive; HT1080 IDH1KD tx: -11%

What do the screens show for `CCOC(=O)Nc1ccc2nc(N3CCCCCC3)sc2c1`?
KB-V1 cytotox: inconclusive; S2 tox: inactive; HT1080NT lethal: inconclusive; KB-3-1 cytotox: inactive; HT1080 IDH1KD tx: 8.2µM*

How did Fc1ccc(-c2nc3n(n2)Cc2ccccc2-3)cc1 do in these assays?
KB-V1 cytotox: inconclusive; ATXN2 expr inh: 52%; S2 tox: inactive; HT1080NT lethal: 26µM*; KB-3-1 cytotox: inconclusive; HT1080 IDH1KD tx: 15µM*

Results for CC(C)(C)NC(=O)c1ccc2c(c1)N(CC(=O)N1CCN(c3ccc(F)cc3)CC1)C(=O)C(C)(C)O2 ?
KB-V1 cytotox: 3.7µM*; ATXN2 expr inh: 3%; S2 tox: inactive; HT1080NT lethal: 9%; KB-3-1 cytotox: inactive; HT1080 IDH1KD tx: 4%

Results for CCc1ccc2oc(-c3ccc(C)c(NC(=O)COc4ccccc4Cl)c3)nc2c1 ?
KB-V1 cytotox: inactive; KB-3-1 cytotox: inactive

What do the screens show for `CCOC(=O)c1ccc(NC(=O)C2(c3ccccc3)CCCC2)cc1`?
KB-V1 cytotox: 15µM*; ATXN2 expr inh: 3%; S2 tox: inactive; HT1080NT lethal: 4%; KB-3-1 cytotox: inactive; HT1080 IDH1KD tx: 1%

How did CCCCCCSc1cc(-c2nc3cc(C)ccn3c2NCCCC)ccc1OC do in these assays?
KB-V1 cytotox: 21µM*!; ATXN2 expr inh: inconclusive; HT1080NT lethal: 26µM*; KB-3-1 cytotox: inactive; HT1080 IDH1KD tx: 23µM*

How did Cc1cc(C)c2ccc(N)nc2c1O do in these assays?
KB-V1 cytotox: inactive; ATXN2 expr inh: inconclusive; HT1080NT lethal: 10µM*; KB-3-1 cytotox: inconclusive; HT1080 IDH1KD tx: inconclusive

How did CCOC(=O)c1cc(S(=O)(=O)NCc2ccc(Cl)cc2)[nH]n1 do in these assays?
KB-V1 cytotox: inactive; ATXN2 expr inh: -3%; S2 tox: inactive; KB-3-1 cytotox: inactive

What do the screens show for `O=C(Cn1c(-c2cccs2)cc2ccccc21)N1CCN(c2ccc(F)cc2)CC1`?
KB-V1 cytotox: inactive; ATXN2 expr inh: 8%; S2 tox: inactive; KB-3-1 cytotox: inactive

What do the screens show for `Nc1ccc(N2CCN(c3ccc(Cl)c(Cl)c3)CC2)cc1`?
KB-V1 cytotox: 18µM*; ATXN2 expr inh: -20%; S2 tox: inactive; HT1080NT lethal: -10%; KB-3-1 cytotox: 21µM*; HT1080 IDH1KD tx: -6%

Results for COc1ccccc1-c1noc(-c2ccco2)n1 ?
KB-V1 cytotox: inactive; ATXN2 expr inh: 48%; S2 tox: inactive; HT1080NT lethal: -8%; KB-3-1 cytotox: inactive; HT1080 IDH1KD tx: -3%

How did COc1ccc(CNC(=O)Cc2c(C)c3ccc(O)cc3oc2=O)cc1 do in these assays?
KB-V1 cytotox: inactive; ATXN2 expr inh: 3%; S2 tox: inconclusive; KB-3-1 cytotox: inactive

Results for CNC(=S)N(Cc1ccc2c(c1)OCO2)C1CC(=O)N(c2ccc(F)cc2)C1=O (centres undefined) ?
KB-V1 cytotox: 16µM*; ATXN2 expr inh: -19%; S2 tox: inactive; HT1080NT lethal: -24%; KB-3-1 cytotox: inconclusive; HT1080 IDH1KD tx: -11%

How did Cc1cccc(OCC(=O)Nc2cc(C)c(O)c(-c3nc4ccccc4o3)c2)c1 do in these assays?
KB-V1 cytotox: inactive; KB-3-1 cytotox: inactive

How did Cc1ccc(-n2nnnc2SCC(=O)N2CCc3ccccc3C2)c(C)c1 do in these assays?
KB-V1 cytotox: 7.3µM*; ATXN2 expr inh: -8%; S2 tox: inactive; HT1080NT lethal: 6%; KB-3-1 cytotox: inactive; HT1080 IDH1KD tx: 1%

What do the screens show for `O=C(CSc1nc2c(sc3ccccc32)c(=O)n1Cc1ccco1)NCC1CCCO1` (centres undefined)?
KB-V1 cytotox: inactive; ATXN2 expr inh: -31%; S2 tox: inconclusive; HT1080NT lethal: -9%; KB-3-1 cytotox: inactive; HT1080 IDH1KD tx: -7%

How did O=C(NCC(F)(F)F)c1cc2c(c(-c3cccc(-c4ccccc4F)c3)n1)[C@H](CCO)N(C(=O)CC1CC1)C2 do in these assays?
KB-V1 cytotox: 16µM*; ATXN2 expr inh: inconclusive; S2 tox: inconclusive; HT1080NT lethal: inconclusive; KB-3-1 cytotox: inconclusive; HT1080 IDH1KD tx: inconclusive

How did O=C(c1ccc(Cl)c(Cl)c1)N1CCC(=O)N([C@H](COCc2ccc(Cl)cc2)Cc2ccccc2)CC1 do in these assays?
KB-V1 cytotox: 21µM*; ATXN2 expr inh: inconclusive; S2 tox: inconclusive; HT1080NT lethal: inconclusive; KB-3-1 cytotox: inconclusive; HT1080 IDH1KD tx: 26µM*
